# Reference: article PMC4336329 (PLoS ONE, 2015)
# About 14,000 (4.5%) of roughly 310,000 compounds showed an effect of 50% or more. Effects have a minus sign here. The entries come from a sample that favours strong results as a whole.
# Target: human ether-à-go-go-related gene (hERG) potassium channel (human, UniProt Q12809)
# Test: primary screen, population patch clamp on CHO cells stably expressing hERG; higher = less effect of the substance
# Protocol: Briefly, Chinese hamster ovary (CHO) cells stably expressing the hERG channel were dislodged from tissue culture flasks and dispensed into PPC plates. […] During the recording, background leak currents were estimated by a 100 ms step to -80 mV from an initial holding potential of -70 mV and subtracted from the subsequent current measurement. The campaign was conducted in two phases using slight differences in recording protocol. In the first phase, the initial voltage pulse used a 100 ms step to -30 mV from a holding potential of -70 mV, a 2 s conditioning step to +25 mV, and a 2 s test step to -30 mV. During the second phase of the screen, the potential during the conditioning step was raised to +45 mV. In both phases of the campaign, a secondary voltage pulse was applied using the same parameters as the second phase initial pulse. The initial and secondary pulses were applied in the absence of compound, and upon application of 1 μM and 10 μM test concentrations. […]
# 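Also: peak tail current of the secondary pulse compared with the same well before compound.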
# Chain of human ether-à-go-go-related gene (hERG) potassium channel (Q12809 whole entry, looked up): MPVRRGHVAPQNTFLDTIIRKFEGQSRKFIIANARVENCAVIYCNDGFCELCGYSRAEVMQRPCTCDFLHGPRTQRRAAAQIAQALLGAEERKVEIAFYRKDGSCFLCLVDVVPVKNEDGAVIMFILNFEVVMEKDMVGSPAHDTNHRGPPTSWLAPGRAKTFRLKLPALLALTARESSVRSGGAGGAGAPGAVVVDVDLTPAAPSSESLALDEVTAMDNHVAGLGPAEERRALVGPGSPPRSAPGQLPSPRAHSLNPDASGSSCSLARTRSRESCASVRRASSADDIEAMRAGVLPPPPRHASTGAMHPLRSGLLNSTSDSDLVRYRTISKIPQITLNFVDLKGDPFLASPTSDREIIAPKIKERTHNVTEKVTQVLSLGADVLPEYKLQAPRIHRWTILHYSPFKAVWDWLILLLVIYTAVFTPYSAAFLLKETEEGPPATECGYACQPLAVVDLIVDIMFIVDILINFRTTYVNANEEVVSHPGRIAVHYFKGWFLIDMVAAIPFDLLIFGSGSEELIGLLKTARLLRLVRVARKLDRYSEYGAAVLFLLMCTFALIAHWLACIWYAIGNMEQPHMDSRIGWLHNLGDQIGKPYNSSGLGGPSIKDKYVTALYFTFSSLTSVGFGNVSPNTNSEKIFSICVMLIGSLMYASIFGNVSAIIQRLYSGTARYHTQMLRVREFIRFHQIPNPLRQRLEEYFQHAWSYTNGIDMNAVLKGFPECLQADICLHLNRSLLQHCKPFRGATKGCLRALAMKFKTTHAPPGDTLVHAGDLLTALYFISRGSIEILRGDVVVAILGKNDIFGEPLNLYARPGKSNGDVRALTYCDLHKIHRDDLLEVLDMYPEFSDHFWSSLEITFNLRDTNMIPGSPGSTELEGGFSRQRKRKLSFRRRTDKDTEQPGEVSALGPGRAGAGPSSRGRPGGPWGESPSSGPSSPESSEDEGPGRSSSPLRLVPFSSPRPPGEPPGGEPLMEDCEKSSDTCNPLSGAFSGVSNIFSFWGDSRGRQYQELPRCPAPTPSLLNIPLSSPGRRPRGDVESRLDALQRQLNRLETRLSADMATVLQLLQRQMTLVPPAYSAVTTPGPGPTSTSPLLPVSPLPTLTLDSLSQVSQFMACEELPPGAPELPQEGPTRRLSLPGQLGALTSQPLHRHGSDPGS
row,Compound,"hERG current change (%, negative = inhibition) at 10uM"
1,CCCS(=O)(=O)c1c(S(=O)(=O)CCC)c2ccccn2c1C(=O)OC,-7.5%
2,O=C(c1cccs1)N1CCN(C(=O)c2ccco2)c2ccccc2C1,-13.6%
3,O=C(CSCc1cccc(CSCC(=O)Nc2ccc3ccccc3c2)n1)Nc1ccc2ccccc2c1,9.54%
4,Nc1ccc2c(c1)-c1ccccc1S(=O)(=O)N2,11.1%
5,O=C(CCn1c(=O)[nH]c2ccccc2c1=O)NCCCN1CCN(c2cccc(Cl)c2)CC1,-65.4%
6,CCS(=O)(=O)Nc1ccc(Cc2ccncc2)cc1,-0.00702%
7,CCn1c(SCC(=O)Nc2cc(S(=O)(=O)N3CCOCC3)ccc2OC)nnc1-c1ccncc1,13.8%
8,CCCCN(CC)C(=S)Nc1ccc2nc(N3CCN(C)CC3)cc(C)c2c1,-56.3%
9,COc1ccccc1N1CCN(c2ncnc3c2oc2ccccc23)CC1,6.73%
10,O=C(NCc1ccccc1Cl)C1CCN(S(=O)(=O)N2CCCCC2)CC1,1.33%
11,CC(=O)NCCC(=O)N1CCc2c([nH]c3ccccc23)C1c1cccc(Cl)c1 (stereo not drawn),-24.2%
12,O=C(CCl)Nc1cc(S(=O)(=O)N2CCCCCC2)ccc1Cl,-22.9%
13,O=C(c1ccc(Cl)c(S(=O)(=O)N2CCCC2)c1)N1CCN(c2ccccn2)CC1,-31.3%
14,CCOCCCNC(=O)c1ccc2nc(-c3ccc(OC)c(OC)c3)c(-c3ccc(OC)c(OC)c3)nc2c1,6.99%
15,CCCn1c(N)c(N(CCOC)C(=O)c2cccc(S(=O)(=O)N3CCCc4ccccc43)c2)c(=O)[nH]c1=O,3.29%
16,CC(C)C1Nc2ccc(S(N)(=O)=O)cc2C2C=CCC21 (stereo not drawn),5.89%
17,COc1cc(NC(=S)N2CCN(S(=O)(=O)c3ccc(C)cc3)CC2)cc(OC)c1,-4.7%
18,CC(=O)OC(C(=O)Nc1nccs1)c1ccccc1 (stereo not drawn),2.26%
19,O=c1oc2ccc(C#CC3(O)CCCCC3)cc2cc1-n1cc(C2(O)CCCCC2)nn1,24.7%
20,Cc1cccc(NC(=O)c2cccc(NC(=O)Cc3cccs3)c2)c1,4.72%
21,O=[N+]([O-])c1ccc(-n2nnnc2-c2ccccc2)cc1,-21.3%

row,Compound,"hERG current change (%, negative = inhibition) at 10uM"
1,CN(C)CCCNC(=O)c1cc(C(=O)c2ccccc2)c[nH]1,10.5%
2,O=C(Cn1ncc2c(=O)oc3ccccc3c21)NCCC1=CCCCC1,-3.92%
3,Cc1cccc(OCC(=O)N2CCC3(CC2)CC(=O)c2ccccc2O3)c1,-54.7%
4,O=C(CCN1C(=O)/C(=C/c2ccc(F)cc2)SC1=S)NC1C=CS(=O)(=O)C1 (stereo not drawn),-15.2%
5,CC(=O)c1ccc(N2CCN(CC(O)c3ccccc3)CC2)cc1 (stereo not drawn),-11.6%
6,Cc1ccc2occ(CN3CCN(Cc4ccccc4)CC3)c(=O)c2c1,-45.9%
7,Cc1ccc(C(=O)N/C(=C\c2ccccc2F)c2nc(=S)[nH][nH]2)cc1,14.4%
8,O=C(C1CC(=O)N(c2ccc(F)cc2)C1)N1CCN(c2ccccc2)CC1 (stereo not drawn),-58.3%
9,O=C1Cc2ccccc2Sc2ccc(O)cc21,16.4%
10,COc1ccc(Cc2nc3ccc(C(=O)NCCCSC)cc3o2)cc1OC,0.503%
11,O=C(Cc1ccc([N+](=O)[O-])cc1)OCc1ccc([N+](=O)[O-])cc1,19.2%
12,OCCC1CN(Cc2nc3c(s2)CCCC3)CCN1Cc1ccccc1 (stereo not drawn),-22.5%
13,CC(NC(=O)c1ccco1)C(=O)N1CCN(C(c2ccccc2)c2ccccc2)CC1 (stereo not drawn),-15.7%
14,CC1(C)Cc2c(sc3nc4n(-c5ccccc5)c(=O)c(CCC(=O)O)nn4c(=O)c23)CO1,12.9%
15,Cc1c(C(=O)N2CCOCC2)sc2nc(-c3ccccc3)cn12,-11.2%
16,CC1=C(C(=O)OCC2CCCO2)C(c2ccccc2OC(C)C)C2=C(CC(c3ccco3)CC2=O)N1 (stereo not drawn),-57.8%
17,CCOC(=O)C1(C)C=C(Nc2ccccc2)C(=O)N1c1ccccc1 (stereo not drawn),25.7%
18,C=CCn1c(Oc2ccccc2F)nc2c1c(=O)n(C)c(=O)n2C,2.59%
19,O=C(c1cnn2ccccc12)N1CCN(C2CCCCC2)CC1,-9.39%
20,O=C(CSc1nc2c(sc3ccccc32)c(=O)n1CCCN1CCOCC1)NC1CCCC1,-64.7%
21,CCCCOc1cc(C(=O)OCCN(CC)CC)ccc1N,-60.6%
